# Source: PubChem (several laboratories)
# EBV gp42 block: inhibitors of Epstein-Barr virus glycoprotein 42; inhibition, % (tested at 21.74 µM); 0.42% of 220,000 active; Q1HVG2; AID 1085; Fluorescence polarization binding assay, mP read-out; in the data active = inhibition above about 50%
# E coli Lon inh: inhibitors of E. coli Lon protease; purified E. coli Lon protease, fluorescence polarization; inhibition, % at 7.94 µM; 0.42% of 360,000 active; in the data active = inhibition above about 13%, passing the limit was not always enough;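 note: 0% = enzyme with probe and DMSO and 100% = no enzyme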
# Target sequence (P0A9M0 whole entry, looked up): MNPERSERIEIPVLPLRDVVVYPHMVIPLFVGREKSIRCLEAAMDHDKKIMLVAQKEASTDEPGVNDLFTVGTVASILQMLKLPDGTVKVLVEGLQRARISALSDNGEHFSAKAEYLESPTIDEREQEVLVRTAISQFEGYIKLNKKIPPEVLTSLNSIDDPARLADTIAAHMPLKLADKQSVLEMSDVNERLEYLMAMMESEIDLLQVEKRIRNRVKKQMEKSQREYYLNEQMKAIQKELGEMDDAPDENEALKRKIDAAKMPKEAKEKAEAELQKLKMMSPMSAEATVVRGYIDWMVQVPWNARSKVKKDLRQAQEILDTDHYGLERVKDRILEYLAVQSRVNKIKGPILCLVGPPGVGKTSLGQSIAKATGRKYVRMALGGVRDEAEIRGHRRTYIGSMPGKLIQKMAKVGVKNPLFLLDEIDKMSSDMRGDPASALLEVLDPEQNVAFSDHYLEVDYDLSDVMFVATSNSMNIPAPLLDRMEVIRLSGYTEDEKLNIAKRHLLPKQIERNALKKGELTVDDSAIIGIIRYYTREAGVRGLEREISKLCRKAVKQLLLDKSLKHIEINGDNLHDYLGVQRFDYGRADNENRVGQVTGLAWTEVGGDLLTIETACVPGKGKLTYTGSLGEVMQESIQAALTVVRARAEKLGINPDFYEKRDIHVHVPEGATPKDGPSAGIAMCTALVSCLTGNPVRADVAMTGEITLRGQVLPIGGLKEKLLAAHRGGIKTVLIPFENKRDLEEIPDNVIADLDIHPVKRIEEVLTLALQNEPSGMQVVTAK
# MEX-5 binding: C. elegans MEX-5 TCR-2 RNA binding activity; Q9XUB2; MEX-5/FITC-TCR2 RNA binding, fluorescence polarization; active compounds read low; activity score (negative = inhibition of binding), % at 10 µM; 0.38% of 300,000 active; AID 1832;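 active = inhibition past about -25% in most replicates, and total fluorescence under double the plate's negative control median, limit read from the data; inconclusive = replicates evenly split on the limit, or fluorescence at least double controls; inactive = too little inhibition in most replicates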;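 note: 0% = DMSO and -100% = 5 µM competing unlabeled TCR2 RNA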
# GLD-1 TGE inh: GLD-1-TGE RNA interaction inhibition (C. elegans); Q17339; purified GLD-1 + fluorescein TGE RNA, fluorescence polarization; inhibition, % at 5.96 µM; 0.44% of 320,000 active; AID 2280;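 active = percent inhibition above a per-plate cutoff, the plate mean of test compounds plus 3 SD, cut at about 30% in these data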;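 note: 0% = DMSO wells with GLD-1 and probe and 100% = wells lacking GLD-1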
# Bcl-xL primary: inhibitors of human Bcl-xL; 0.7% of 320,000 active; GST-Bcl-xL / FITC-Bim BH3 peptide fluorescence polarization; Q07817; inhibition, % at 10.9 µM; AID 2129;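 active = inhibition above the mean of all tested compounds plus 3 SD, cutoff set per campaign, cut at about 30% in these data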;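 note: 0% = DMSO wells and 100% = unlabeled Bim-BH3 peptide competitor; inhibitors lower millipolarization by displacing the labeled peptide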
# MCL1-BIM inh: inhibitors of human MCL1 binding to BIM-BH3 peptide | Q07820 | GST-MCL1 / FITC-Bim-BH3 fluorescence polarization | inhibition, % at 10.9 µM | 0.68% of 320,000 active;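 active = inhibition above the mean inhibition of all tested compounds plus 3 SD, set per campaign, cut at about 40% in these data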;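 note: 0% = DMSO wells and 100% = unlabeled Bim-BH3 peptide control; higher means more loss of mP so more displacement of Bim peptide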
# An asterisk follows results filed as active; ? = inconclusive; / = no result given. Sampled rows, rich in hits. Any-hit rate of the full collection: about 1.5%.
SMILES,EBV gp42 block,E coli Lon inh,MEX-5 binding,GLD-1 TGE inh,Bcl-xL primary,MCL1-BIM inh
COc1ccc(C(C(=O)NC2CCCC2)N(C(=O)c2ccoc2C)c2ccccc2)cc1 (stereo unspecified),-1,-2,3,0,-1,-6
CN1C(=O)/C(=C\c2ccc(N(C)C)cc2)OC1=S,/,-486,-89*,/,/,/
CC(C)OCCCn1c(=NC(=O)c2ccncc2)c(C#N)cc2c(=O)n3ccccc3nc21,44,-3,-5,17,34*,37
Cc1ccc(NC(=O)CSc2nnc(C)n2-c2ccccc2)cc1,-4,11,2,-1,-4,5
COc1ccc(C(=O)c2c(N)sc3c2CCN(C)C3)cc1,/,-41,-20,-2,33*,32
O=C(Cn1c(=O)oc2ccccc21)N1CCCC1,/,4,-1,-7,-1,0
O=C(OCCN1C(=O)c2cccc3c(N4CCOCC4)ccc(c23)C1=O)c1ccccc1Cl,146*,-192,?,19,25,-9
N#Cc1c(N)nc2c3c(sc(=N)c2c1N)NC(=O)CC3c1ccccc1 (stereo unspecified),0,-18,-3,0,47*,42*
NC(Cc1ccc(C(F)(F)F)cc1)c1csc(Nc2ccc(C(=O)NCc3ccco3)cn2)n1 (stereo unspecified),/,-5,/,/,/,/
CCN(CC)CCN1C2=C(C(=O)CC(C)(C)C2)C(c2cccc(F)c2)C2=C1CC(C)(C)CC2=O,140*,1,-1,-1,7,8
CC(=O)c1c(C)oc2ccc(NS(=O)(=O)c3ccc(C)cc3)cc12,/,3,-3,2,-1,-2
C=CCn1c(=NC(=O)c2ccc(S(=O)(=O)N3CCCc4ccccc43)cc2)sc2cc(S(N)(=O)=O)ccc21,-9,-6,5,4,-7,-10
COc1ccc(/C=C/c2nc3sc4c(c3c(=O)o2)CCC4)cc1,/,-2,-30*,-1,1,4
COc1ccc(OC)c(/C=C2\N=C(c3ccccc3)OC2=O)c1,/,5,1,-6,-23,-47
CC1(OC(=O)C2CCCC2)C(=O)C=C2C=C(C3CC3)OC=C2C1=O (stereo unspecified),/,/,-12,44*,50*,42*
Oc1ccc(/C=N/Nc2ncnc3nc[nH]c23)cc1,-21,6,-29*,-1,6,-4
O=C(CNS(=O)(=O)c1ccccc1)OCc1cccc([N+](=O)[O-])c1,-7,-3,2,5,38*,-2
CCCCNC(=O)CC1Nc2ccccc2NC1=O (stereo unspecified),7,5,-12,30,32*,28
Cc1cccc2c3nc4ccccc4nc3n(C)c12,/,-4,2,14,49*,40*
CCn1c(C)nc2cc(N)ccc21,-24,-13,-51*,-1,3,7
COc1ccc(CCNC(=O)CCC(=O)N2CCOc3ccc(Cl)cc32)cc1OC,/,-4,-2,-1,0,0
COc1ccc(-c2cc(N)n(S(=O)(=O)c3ccc(C)cc3)n2)c(OC)c1,11,1,-1,-2,48*,7
O=S1(=O)CC(N2CCN(c3ncccn3)CC2)CN1Cc1ccc(F)cc1 (stereo unspecified),/,3,/,/,/,/
O=C1NC(SCCCF)=N/C1=C/c1ccc(-n2cncn2)cc1,-11,-11,0,-4,0,-3
CCN1CCN(c2ccccc2NC(=O)c2ccc(-n3cccn3)cc2)CC1,/,8,/,12,-16,-19
SMILES,EBV gp42 block,E coli Lon inh,MEX-5 binding,GLD-1 TGE inh,Bcl-xL primary,MCL1-BIM inh
CC(OC(=O)Cc1n[nH]c(=O)c2ccccc12)C(=O)Nc1ccc(F)cc1Cl (stereo unspecified),/,3,4,-3,8,7
Cc1ccc(NC(=O)CN2C(=O)/C(=C3\SC(=S)N(C4CCS(=O)(=O)C4)C3=O)c3ccccc32)cc1 (stereo unspecified),105*,0,/,/,/,/
O=C(NNC(=O)c1ccccc1[N+](=O)[O-])c1csc(N2CCOCC2)n1,/,1,-42*,5,1,-1
COc1ccc(NC(=O)NC(=O)c2cc(OCC(F)(F)F)ccc2OCC(F)(F)F)cc1,74*,-22,1,0,0,4
Cc1sc(NC(=O)c2ccco2)c(CN2CCCCC2)c1C,-11,4,-11,31,38*,40
Cn1c(=O)c2[nH]c(CSCc3ccccc3)nc2n(C)c1=O,/,-3,/,/,/,/
Cc1oc(-c2ccccc2F)nc1CS(=O)CC(=O)NCc1ccc(F)cc1 (stereo unspecified),/,6,-3,-8,-1,3
C[C@@H]1CN([C@H](C)CO)C(=O)CCCn2nncc2CO[C@H]1CN(C)C(=O)Cc1ccccc1,/,3,/,/,/,/
C[C@H]1CN([C@@H](C)CO)C(=O)CCCn2nncc2CO[C@H]1CN(C)S(=O)(=O)c1ccc(Oc2ccccc2)nc1,/,2,/,/,/,/
Cc1cccn2c(=O)c3cc(C(=O)N(C)C)n(C)c3nc12,25,11,-17,10,32*,30
CCN1/C(=C/C=C/C=C/c2sc3ccccc3[n+]2CC)Sc2ccccc21,31,/,6,-32,128*,140*
COc1ccc([C@H]2CC(=O)C=C(/C=C/c3ccccc3)C2)cc1OC,/,0,/,5,-1,1
O=[N+]([O-])c1ccc(/C=N/n2c(CO)nc3ccccc32)s1,53*,-14,-35*,-9,18,28
Cc1ccc(C(=O)CNc2cc(C)ccc2C)cc1,/,-3,-3,-1,3,-1
Cc1ccc(C(=O)N/C(=C\c2ccc(-c3ccccc3[N+](=O)[O-])o2)C(=O)NCCCN2CCOCC2)cc1,/,7,-7,18,32*,27
CN(CCO)c1nc(N)c2c(N)nc3c(c2c1C#N)CC(=O)N3Cc1cccs1,6,4,2,-1,36*,41*
O=C(C1=NN(c2ccccc2)C2C(=O)N(c3ccc(Cl)cc3)C(=O)C12)c1ccccc1 (stereo unspecified),67*,-25,/,23,46*,39
CC1=C/C(=C(/c2ccc(O)c(C)c2)c2ccccc2S(=O)(=O)O)C=CC1=O,/,-13,/,6,12,6
CCCCC(=O)NC1(C(F)(F)F)NC(=O)N(C)C1=O (stereo unspecified),-9,2,-1,4,3,-2
Cn1cccc1CC(=O)N/N=C/c1cccc2ccccc12,5,3,1,36*,46*,37
CC(NC(=O)c1cccc2c1Oc1ccccc1S2)C(=O)O (stereo unspecified),/,-1,/,/,/,/
